# Screening data as filed in PubChem.
# Rows were chosen to be rich in hits. Some 18% of all compounds tested hit in one or more screens of this group.
# DT40 TDP1 no CPT = qHTS for Inhibitors of human tyrosyl-DNA phosphodiesterase 1 (TDP1): qHTS in cells in absence of CPT | Potency, µM (doses to about 46.2 µM), hits mostly inhibitors | 15% of 420,000 active | AID 686978, 2013 | DT40 Tdp1-/- hTDP1 cells, no CPT, ATP luminescence, 48 h; further: nearly all actives have a fitted effect of over 55% in size
#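 Compound effects on proliferation are scored in DT40 Tdp1-/-;hTDP1 cells in the absence of CPT. ATP levels (CellTiter-Glo luminescence) are recorded after a ≥48 hr, 37 °C incubation.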
# PLK1 PBD inh = blocks phosphopeptide binding to human PLK1 polo-box domain | Plk1 PBD binding of FITC phosphopeptide, fluorescence polarization | Potency, µM, hits mostly inhibitors | 2.8% of 360,000 active | AID 720504; further: series mostly up to about 57 µM; nearly all actives have a fitted effect of over 65% in size
# Target sequence (P53350 whole entry, looked up, the tested form may be a part): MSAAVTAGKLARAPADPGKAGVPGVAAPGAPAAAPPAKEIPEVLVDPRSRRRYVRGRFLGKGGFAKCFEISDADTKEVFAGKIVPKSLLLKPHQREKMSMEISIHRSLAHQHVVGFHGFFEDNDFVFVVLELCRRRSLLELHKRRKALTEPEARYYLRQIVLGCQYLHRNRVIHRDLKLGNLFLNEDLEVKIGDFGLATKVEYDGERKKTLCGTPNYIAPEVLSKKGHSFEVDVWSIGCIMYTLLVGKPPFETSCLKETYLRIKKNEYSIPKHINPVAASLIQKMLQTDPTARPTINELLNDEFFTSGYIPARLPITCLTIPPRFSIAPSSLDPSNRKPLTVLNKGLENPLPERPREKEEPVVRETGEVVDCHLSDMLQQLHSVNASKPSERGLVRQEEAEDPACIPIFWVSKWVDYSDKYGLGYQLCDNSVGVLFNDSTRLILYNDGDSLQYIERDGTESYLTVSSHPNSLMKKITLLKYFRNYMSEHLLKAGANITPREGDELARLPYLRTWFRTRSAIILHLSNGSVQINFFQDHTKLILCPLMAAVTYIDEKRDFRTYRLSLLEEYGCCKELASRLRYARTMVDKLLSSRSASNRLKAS
# GCN5L2 inh = GCN5L2 (KAT2A) acetyltransferase inhibition; Q92830; GCN5L2 HAT assay, ThioGlo1 CoA-SH fluorescence; Potency, µM (highest dose often 58.9 µM), usual class: inhibitors; 0.21% of 390,000 active; AID 504327
#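 Compounds, pin-transferred from DMSO stocks, meet 20nM GCN5L2 for 15 min before the reaction begins with H3(1-25) peptide (75uM) and acetyl-CoA (70uM). Thiol-reactive ThioGlo1 reports CoA release over 20 min at room temperature.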
# TDP1 inh = blocks human tyrosyl-DNA phosphodiesterase 1. Q9NUW8. recombinant TDP1, AlphaScreen DNA substrate cleavage. Potency, µM (doses to about 130 µM), hits mostly inhibitors. 0.28% of 350,000 active. AID 485290; further: nearly all actives have a fitted effect of over 40% in size
#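 Steps: enzyme plus compound, 15 min RT; add biotin/phosphotyrosine-FITC oligonucleotide (15 nM final), react 5 min; add donor/acceptor beads (10 ug/ml final), 10 min; read AlphaScreen. Tdp1 at 1 nM final.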
# VDR inh = blocks the human vitamin D receptor | VDR-SRC2-3 peptide fluorescence polarization, 2 h | Potency, µM, most hits filed as inhibitors | 0.93% of 400,000 active | AID 504847
#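 Signal is fluorescence polarization, reporting how far test compounds block the interaction of VDR with the SRC2-3 coregulator peptide after a 2 h room-temperature incubation.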
# TDP1 cell CPT = DT40-hTDP1 cell growth loss with CPT | chicken DT40 Tdp1-/-;hTDP1 cells + 20 nM CPT, ATP luminescence, 48 h | Potency, µM (titrated, usually from 46.2 µM), usual class: inhibitors | 12% of 420,000 active | AID 686979; further: nearly all actives have a fitted effect of over 55% in size
#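 Chicken DT40 Tdp1-/- cells stably complemented with human TDP1 were seeded at 400 cells/well in medium containing 20 nM camptothecin, exposed to pin-transferred compounds, and grown at 37 °C for at least 48 hr. Viability was read as ATP luminescence.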
# Numbers stand for hits; - = inactive; ? = inconclusive; . = no result shown; [ ] = remark or other dose. The call rests on the fitted dose curve; in most records, active means well fitted curve in the direction sought with a large enough effect; inconclusive means small, poorly fitted or top-dose-only effect, or another doubt; inactive means no such curve, though single readings can be large; an effect the other way counts as inactive or inconclusive.
SMILES,DT40 TDP1 no CPT,PLK1 PBD inh,GCN5L2 inh,TDP1 inh,VDR inh,TDP1 cell CPT
O=C(NCc1ccccc1)C(C1CC1)n1c(=O)c(-c2cc3ccccc3[nH]2)nc2ccccc21 (centres undefined),?,-,.,.,.,?
COCC(=O)N1CCC(Oc2ccc(C(=O)NC(C)c3csc(C)n3)cc2)CC1 (centres undefined),-,-,-,-,-,-
COC(=O)Cn1c(CN2CCN(c3ccc(F)cc3)CC2)nc2c1c(=O)n(C)c(=O)n2C,1.8µM,-,-,-,-,2.3µM
Cc1ccc(-n2c(=O)c3cccnc3n2CC(=O)Nc2cccc(C)c2C)cc1,?,.,-,-,-,?
COc1ccccc1NS(=O)(=O)c1cccc(NC(=O)CCNC(=O)c2ccccc2OC)c1,-,-,-,-,-,?
CCCCc1ccc(/C(C)=N/Nc2cc(N3CCOCC3)nc(C)n2)cc1,23µM,-,-,.,-,?
N#Cc1c(NCc2ccccc2)ccnc1NCc1cccnc1,8.2µM,-,-,-,-,23µM
O=C(Nc1cccnc1)c1cc(Br)c(Br)s1,?,-,-,-,-,?
CC(O)(c1ccc(F)c(F)c1)c1nc(-c2ccc3ccccc3c2)cs1 (centres undefined),?,-,.,.,.,18µM
O=C(Cn1ncc2c3ccccc3n(Cc3cccc(Cl)c3)c2c1=O)Nc1ccc(F)cc1F,21µM,.,?,-,-,29µM
CCOC(=O)c1nc(Nc2ccc(C(=O)O)cc2)c2ccccc2n1,-,-,-,-,-,-
Cc1cc(C(=O)NC2CCCCCC2)c2ccccc2n1,-,-,-,-,-,-
O=C(NCc1ccc(F)cc1)c1cc(C2CCCN(S(=O)(=O)c3ccccc3)C2)on1 (centres undefined),16µM,-,.,.,.,?
CCOC(=O)c1ccc(N2C(=O)c3n[nH]c(C)c3C2c2ccco2)cc1 (centres undefined),-,-,-,-,-,-
CC(C)C(NC(=O)c1ccc(C(C)(C)C)cc1)C(=O)NCCc1ccccn1 (centres undefined),20.6µM,-,-,-,-,?
Cc1cccc(-n2c(C)c(C)c3c(N)ncnc32)c1,-,-,-,-,-,-
CC1(C)Nc2ccc(O)cc2-c2c1ssc2=S,2.1µM,27µM,-,-,?,0.73µM
Cn1c(C(=O)N2CCCC(C(=O)O)C2)cc2sccc21 (centres undefined),-,-,-[0.501 µM],-,-,-
Cc1cc(C)nc(N2CCC(C(=O)Nc3ccc4c(c3)OCO4)CC2)n1,9.2µM,-,-,-,-,8.2µM
CC1CCN(S(=O)(=O)c2ccc(C(=O)Nc3nnc(C4CC4)o3)cc2)CC1,?,-,-,-,-,18µM
COCc1cc(=O)[nH]c(Nc2nc3ccccc3o2)n1,8.91µM,-,-,-,-,10µM
CCOc1ccc(C2CC(c3cccc(Cl)c3)n3nc(N)nc3N2)cc1 (centres undefined),16µM,-,-,-,-,7.3µM
CCOC(=O)c1cccc(NC(=O)c2cc3c(-c4cccc(OC)c4)nn(C)c3s2)c1,16µM,.,-,-,-,16µM
C[C@]12C(=O)N(c3ccccc3)C(=O)N1[C@@H]1c3ccccc3OC[C@@H]1[C@H]2c1ccccc1,16µM,-,-,.,-,15µM
CCN(CC1CCCO1)C(=O)c1cc(COc2ccc(OC)cc2Cl)on1 (centres undefined),-,-,-,-,-,?
Cc1ccc(C)c(N2CCN(S(=O)(=O)c3cc(C(=O)Nc4cc(Cl)cc(Cl)c4)ccc3F)CC2)c1,16µM,.,-,-,-,12µM
CCC(CC)C(C(=O)NCc1ccccc1)N1CCN(CCN2CCOCC2)CC1 (centres undefined),-,-,.,.,.,-
O=c1c2ccccc2nnn1Cc1ccc(F)cc1,-,-,-,-,-,?
COc1ccccc1C(=O)NCc1nc2cccnc2n1Cc1ccc(F)cc1,?,.,-,-,-,-
O=C(N/N=C/c1ccco1)c1cccc(N2CCCC2=O)c1,-,-,-,.,-,-
